Measurements from PubChem BioAssay (NCATS).
Inconclusive results are not listed. Activity calls are given as the source filed them. The call rests on the fitted dose curve; in most records, active means well fitted curve in the direction sought with a large enough effect; inconclusive means small, poorly fitted or top-dose-only effect, or another doubt; inactive means no such curve, though single readings can be large; an effect the other way counts as inactive or inconclusive.

What was measured:
[1] = qHTS of pediatric cancer cell lines to identify multiple opportunities for drug repurposing: Primary screen for NB-EBc1 cells (AID 1347095); further: potency means the concentration at half of the fitted maximal effect
Summary of the method: (§1)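 Cells seeded at 500-1,000 cells/well in growth media, rested 5 hours at 37 degrees C, 5% CO2, then dosed; MIPE compounds at 11-point (from 0.78 nM) and NPC at 8-point (from 0.59 nM) final concentrations. Viability by CellTiter-Glo luminescence after 48 hours.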

[2] = qHTS of pediatric cancer cell lines to identify multiple opportunities for drug repurposing: Primary screen for SK-N-SH cells (AID 1347098); further: nearly all actives have a fitted effect of over 65% in size; further: potency means the concentration at half of the fitted maximal effect
Summary of the method: (§2)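 Cells (500-1,000/well) rested 5 h, then received compounds for 48 h; metabolically active cells were measured by CellTiter-Glo luminescence. Final concentrations spanned up to 46 µM (MIPE, 11-point) or 0.59 nM-46 µM (NPC, 8-point) in primary screens, 11-point in follow-ups.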

[3] = qHTS of pediatric cancer cell lines to identify multiple opportunities for drug repurposing: Primary screen for LAN-5 cells (AID 1347100); further: potency means the concentration at half of the fitted maximal effect
Summary of the method: (§3)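 Viability after 48 h compound treatment at 37C, 500-1,000 cells/well, read as ATP luminescence with CellTiter-Glo. Primary screens used 11-point (MIPE, 0.78 nM-46 µM) or 8-point (NPC, 0.59 nM-46 µM) final concentrations; follow-up screens used 11-point dilutions.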

[4] = qHTS of pediatric cancer cell lines to identify multiple opportunities for drug repurposing: Primary screen for BT-12 cells (AID 1347101); further: nearly all actives have a fitted effect of over 25% in size; further: potency means the concentration at half of the fitted maximal effect
Summary of the method: as §2

[5] = qHTS of pediatric cancer cell lines to identify multiple opportunities for drug repurposing: Primary screen for RD cells (AID 1347104); further: nearly all actives have a fitted effect of over 55% in size; further: potency means the concentration at half of the fitted maximal effect
Summary of the method: as §1

[6] = qHTS of pediatric cancer cell lines to identify multiple opportunities for drug repurposing: Confirmatory screen for NB1643 cells (AID 1347109); further: nearly all actives have a fitted effect of over 45% in size; further: potency means the concentration at half of the fitted maximal effect
Summary of the method: as §3

[7] = qHTS of pediatric cancer cell lines to identify multiple opportunities for drug repurposing: Confirmatory screen for A673 cells (AID 1347110); further: nearly all actives have a fitted effect of over 65% in size; further: potency means the concentration at half of the fitted maximal effect
Summary of the method: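 A673 cells at 500-1,000 cells/well were dosed 5 h after plating, in dilution series up to 46 uM final; primary runs used 8 or 11 points and confirmatory runs used 11 points. Viability was read by CellTiter-Glo luminescence after 48 h, against DMSO and 2.3 uM bortezomib controls.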

[8] = qHTS of pediatric cancer cell lines to identify multiple opportunities for drug repurposing: Confirmatory screen for SK-N-MC cells (AID 1347111);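 further: cells exposed to compound for 48 h before the readout; nearly all actives have a fitted effect of over 70% in size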; further: potency means the concentration at half of the fitted maximal effect
Summary of the method: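 SK-N-MC cells at 500-1,000 cells/well in growth media were pre-incubated 5 h, then exposed to compounds at 11-point dilutions for 48 h at 37 degrees C, 5% CO2. Viability was read as CellTiter-Glo luminescence.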

[9] = qHTS of pediatric cancer cell lines to identify multiple opportunities for drug repurposing: Confirmatory screen for BT-12 cells (AID 1347112); further: nearly all actives have a fitted effect of over 55% in size; further: potency means the concentration at half of the fitted maximal effect
Summary of the method: as §3

[10] = qHTS of pediatric cancer cell lines to identify multiple opportunities for drug repurposing: Confirmatory screen for LAN-5 cells (AID 1347113); further: nearly all actives have a fitted effect of over 65% in size; further: potency means the concentration at half of the fitted maximal effect
Summary of the method: as §3

[11] = qHTS of pediatric cancer cell lines to identify multiple opportunities for drug repurposing: Confirmatory screen for DAOY cells (AID 1347114); further: potency means the concentration at half of the fitted maximal effect; nearly all actives have a fitted effect of over 65% in size
Summary of the method: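 Viability measured as metabolically active cells via CellTiter-Glo luminescence following 48 hours of compound exposure, 11-point dilutions in confirmatory testing. 500-1,000 cells/well plated 5 hours before dosing; controls were DMSO and 2.3 µM bortezomib.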

[12] = qHTS of pediatric cancer cell lines to identify multiple opportunities for drug repurposing: Primary screen for NB1643 cells (AID 1347099); further: nearly all actives have a fitted effect of over 50% in size; further: potency means the concentration at half of the fitted maximal effect
Summary of the method: as §1

[13] = qHTS of pediatric cancer cell lines to identify multiple opportunities for drug repurposing: Primary screen for Rh18 cells (AID 1347102); further: nearly all actives have a fitted effect of over 65% in size; further: potency means the concentration at half of the fitted maximal effect
Summary of the method: as §3

[14] = qHTS of pediatric cancer cell lines to identify multiple opportunities for drug repurposing: Primary screen for OHS-50 cells (AID 1347103); further: nearly all actives have a fitted effect of over 40% in size; further: potency means the concentration at half of the fitted maximal effect
Summary of the method: as §2

[15] = qHTS of pediatric cancer cell lines to identify multiple opportunities for drug repurposing: Primary screen for MG 63 (6-TG R) cells (AID 1347105); further: nearly all actives have a fitted effect of over 50% in size; further: potency means the concentration at half of the fitted maximal effect
Summary of the method: as §1

[16] = qHTS of pediatric cancer cell lines to identify multiple opportunities for drug repurposing: Primary screen for control Hh wild type fibroblast cells (AID 1347106);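 further: series mostly up to about 46 µM; a drop in luminescence marks cytotoxicity and a rise apparent proliferation; nearly all actives have a fitted effect of over 55% in size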
Summary of the method: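 Cells (500-1,000/well) in growth media were settled 5 h at 37 degrees C, then given compounds for 48 h. Viability was read as CellTiter-Glo luminescence. Primary runs used MIPE at 11 points (0.78 nM-46 µM) and NPC at 8 points (0.59 nM-46 µM); follow-ups used 11 points.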

[17] = qHTS of pediatric cancer cell lines to identify multiple opportunities for drug repurposing: Primary screen for Rh30 cells (AID 1347107); further: series mostly up to about 46 µM; nearly all actives have a fitted effect of over 75% in size
Summary of the method: as §3

[18] = qHTS of pediatric cancer cell lines to identify multiple opportunities for drug repurposing: Primary screen for Rh41 cells (AID 1347108); further: nearly all actives have a fitted effect of over 70% in size; further: potency means the concentration at half of the fitted maximal effect
Summary of the method: as §1

[19] = qHTS of pediatric cancer cell lines to identify multiple opportunities for drug repurposing: Primary screen for Saos-2 cells (AID 1347097); further: nearly all actives have a fitted effect of over 40% in size; further: potency means the concentration at half of the fitted maximal effect
Summary of the method: as §1

Measured: Potency

Nc1ccc2cc3ccc(N)cc3nc2c1
active: [1] 4.73 µM | [2] 7.7 µM | [3] 4.22 µM | [4] 7.77 µM | [5] 21.1 µM | [6] 7.37 µM | [7] 7.37 µM | [8] 8.27 µM | [9] 16.5 µM | [10] 8.27 µM | [11] 9.27 µM

Cc1onc(-c2c(Cl)cccc2Cl)c1C(=O)Cl
not listed: [6] | [7] | [8] | [9] | [10] | [11] | [19]
inactive: all other assays above

Nc1ccc2c(c1)CN1C(=O)c3ccccc3C1=N2
inactive: [16]
active: [1] 0.651 µM

CN1CC[C@H](c2c(O)cc(O)c3c(=O)cc(-c4ccccc4Cl)oc23)[C@H](O)C1
inactive: [16] | [17]
active: [1] 0.133 µM | [4] 0.276 µM | [14] 0.276 µM | [5] 0.596 µM

CN1CCC(Nc2ncc3ncnc(Nc4ccc(F)c(Cl)c4)c3n2)CC1
active: [2] 17.2 µM | [13] 26.6 µM
inactive: [1] | [19] | [12] | [15] | [17] | [18]

O=c1[nH]sc2cc(Cl)ccc12
active: [1] 0.001 µM | [2] 0.217 µM | [12] 0.168 µM | [3] 0.001 µM | [13] 18.8 µM | [14] 13.8 µM | [6] 8.27 µM | [8] 9.27 µM | [9] 16.5 µM | [10] 10.4 µM
inactive: [5] | [16]

O=[N+]([O-])c1ccc(O)c2ncccc12
active: [1] 2.37 µM | [19] 10.6 µM | [2] 3.44 µM | [3] 3.76 µM | [4] 5.5 µM | [14] 5.5 µM | [15] 6.68 µM | [6] 14.7 µM | [8] 8.27 µM | [9] 20.8 µM | [10] 9.27 µM

CCCCCOc1ccc(C2SC(=O)NC2=O)cc1OCC (stereo not drawn)
not listed: [4] | [6] | [7] | [8] | [9] | [10] | [11] | [14]
inactive: all other assays above

Cc1nc(N)nc(N)c1-c1ccc(Cl)c(Cl)c1
active: [1] 0.422 µM | [4] 0.872 µM | [14] 2.76 µM | [5] 1.33 µM | [7] 1.65 µM | [8] 0.147 µM
inactive: [12] | [13] | [16] | [17] | [18] | [10]

O=C(Nc1ccc(Cl)cc1)Nc1ccc(Cl)c(C(F)(F)F)c1
active: [1] 5.96 µM | [19] 13.3 µM | [2] 8.64 µM | [4] 9.78 µM | [14] 5.5 µM | [5] 11.9 µM | [15] 21.1 µM

CC[C@@]1(O)C(=O)OCc2c1cc1n(c2=O)Cc2c-1nc1ccccc1c2/C=N/OC(C)(C)C
inactive: [16]
active: [1] 0.0211 µM | [19] 0.0596 µM | [2] 0.194 µM | [12] 0.0531 µM | [3] 0.0211 µM | [4] 0.246 µM | [14] 0.0347 µM | [5] 0.668 µM | [15] 0.0266 µM | [18] 0.944 µM | [6] 0.0414 µM | [7] 0.0117 µM | [8] 0.0052 µM | [9] 1.04 µM | [10] 0.0147 µM

CC(C)(C)CC(=O)OCC(=O)[C@@]1(O)CC[C@H]2[C@@H]3CCC4=CC(=O)C=C[C@]4(C)[C@H]3[C@@H](O)C[C@@]21C
active: [7] 2.33 µM
not listed: [10] | [11] | [14] | [17] | [19]
inactive: all other assays above

NC(=O)NS(=O)(=O)c1ccc(Cl)cc1
not listed: [6] | [7] | [8] | [9] | [10] | [11] | [19]
inactive: all other assays above

OC(CCCN1CCCCC1)(c1ccccc1)c1ccccc1
not listed: [4] | [6] | [7] | [8] | [9] | [10] | [11] | [14]
inactive: all other assays above

O=C1NCCN1CCN1CCC(c2cn(-c3ccc(F)cc3)c3ccc(Cl)cc23)CC1
inactive: [17]
active: [1] 21.1 µM | [2] 21.7 µM | [3] 8.41 µM | [4] 8.71 µM | [14] 11 µM | [5] 26.6 µM

CCC1(c2cnc[nH]2)Cc2ccccc2C1
active: [8] 3.29 µM
not listed: [6] | [9] | [11] | [14] | [15] | [19]
inactive: all other assays above

CCCOc1ccc2c(c1)CC[C@@H]1[C@@H]2CC[C@]2(C)C(OC)CC[C@@H]12 (stereo partly drawn)
not listed: [6] | [7] | [8] | [9] | [10] | [11] | [12] | [14]
inactive: all other assays above

O=C1[C@@H]2[C@H]3CC[C@H](C3)[C@@H]2C(=O)N1CCCCN1CCN(c2ncccn2)CC1
not listed: [2] | [6] | [7] | [8] | [9] | [10] | [11]
inactive: all other assays above

Nc1nc(=O)n([C@@H]2O[C@H](CO)[C@@H](O)[C@@H]2F)cc1I
inactive: [1] | [2] | [12] | [3] | [13] | [5] | [15] | [16] | [17] | [18]
